The record followed here is paper PMC8384837, “Expanding the binding specificity for RNA recognition by a PUF domain”.

What all share (experiment): yeast three-hybrid, YBZ-1, SC-Leu-His + 0.5 mM 3-AT, 4 days
Details in all cases: tags: N-Gal4 AD-HA kept; label: inside an RPR1-promoter hybrid RNA with tandem MS2 sites; ssRNA

One test addresses PUM1 PUF domain R8-AWK (Homo sapiens, UniProt Q14671 828-1176, N1122A;Y1123W;Q1126K). The method, boiled down: (§1)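 Each repeat of the Pumilio-1 PUF domain was randomized at its three base-contacting residues, and these libraries were co-expressed from a centromeric plasmid with matching RNA elements in strain YBZ-1. After four days on SC-Leu (input) or SC-Leu-His + 0.5 mM 3-AT (selection), the repeat regions were PCR-amplified and Illumina-sequenced. The interaction score compares variant frequency between input and selection as a log change, computed in log2 with a pseudocount of 1 for absent variants.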

The target of a further test is PUM1 PUF domain R5-RGG (Homo sapiens, UniProt Q14671 828-1176, C1007R;R1008G;Q1011G). The method, boiled down: as §1
Another test deals with T1, PUM1 PUF domain R6-GYQ (Homo sapiens, UniProt Q14671 828-1176, N1043G).
T1 sequence: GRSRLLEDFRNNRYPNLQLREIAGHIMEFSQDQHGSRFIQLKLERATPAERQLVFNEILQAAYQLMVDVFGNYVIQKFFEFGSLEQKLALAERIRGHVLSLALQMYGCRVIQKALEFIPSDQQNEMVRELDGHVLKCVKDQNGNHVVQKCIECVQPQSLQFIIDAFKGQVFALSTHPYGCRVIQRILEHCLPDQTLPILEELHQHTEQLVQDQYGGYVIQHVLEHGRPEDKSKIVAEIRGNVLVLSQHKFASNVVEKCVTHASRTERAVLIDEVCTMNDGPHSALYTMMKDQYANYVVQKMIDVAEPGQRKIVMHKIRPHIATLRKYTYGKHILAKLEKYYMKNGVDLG
In short, it runs like this: as §1

A further test has as its target PUM1 PUF domain R3-LSV (Homo sapiens, UniProt Q14671 828-1176, C935L;R936S;Q939V). In short, it runs like this: as §1
Another test concerns the target PUM1 PUF domain R5-SVG (Homo sapiens, UniProt Q14671 828-1176, C1007S;R1008V;Q1011G). In short, it runs like this:
as §1

A further test has as its target PUM1 PUF domain R1-RWS (Homo sapiens, UniProt Q14671 828-1176, S863R;R864W;Q867S). The method, boiled down: as §1
The target of the next test is PUM1 PUF domain R1-RGT (Homo sapiens, UniProt Q14671 828-1176, S863R;R864G;Q867T). In short, it runs like this:
as §1

Another test has as its target PUM1 PUF domain R1-MGR (Homo sapiens, UniProt Q14671 828-1176, S863M;R864G;Q867R). The method, boiled down: as §1
A further test addresses PUM1 PUF domain R3-LWN (Homo sapiens, UniProt Q14671 828-1176, C935L;R936W;Q939N). The method, boiled down:
as §1

The next test addresses PUM1 PUF domain R7-RGY (Homo sapiens, UniProt Q14671 828-1176, S1079R;N1080G;E1083Y). The method, boiled down:
as §1

Sequence of PUM1 PUF domain R1-RWS (Q14671 828-1176 S863R/R864W/Q867S): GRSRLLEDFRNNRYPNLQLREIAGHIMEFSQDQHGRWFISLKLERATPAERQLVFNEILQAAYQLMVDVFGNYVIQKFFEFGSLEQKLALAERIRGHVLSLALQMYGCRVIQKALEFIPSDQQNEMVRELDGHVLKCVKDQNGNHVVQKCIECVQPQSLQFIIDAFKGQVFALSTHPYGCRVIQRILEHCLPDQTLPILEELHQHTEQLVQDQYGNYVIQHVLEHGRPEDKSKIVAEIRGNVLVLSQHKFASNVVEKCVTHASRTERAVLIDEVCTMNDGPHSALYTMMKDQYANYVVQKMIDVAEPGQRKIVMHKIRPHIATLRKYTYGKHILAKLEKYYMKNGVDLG
Sequence of PUM1 PUF domain R1-RGT (Q14671 828-1176 S863R/R864G/Q867T): as the sequence (Q14671 828-1176 S863R/R864W/Q867S) above, with W37G, S40T counted along it

“GGCUAGAACUAGUGGAUCCCCCGGCGCCCGGCGGCUCGAGCCCGGGUAAGCGUAAAUAGUCUGCAUGCCGCCGGGCGCCAUGCCUGCAGGUCGACUCUAGAAAACAUG”: the binding signal with PUM1 PUF domain R8-AWK was 4.69 log2 enrichment (interaction score).

Regarding “GGCUAGAACUAGUGGAUCCCCCGGCGCCCGGCGGCUCGAGCCCGGGUAAGUGUCAAUAGUCUGCAUGCCGCCGGGCGCCAUGCCUGCAGGUCGACUCUAGAAAACAUG”, the binding signal with PUM1 PUF domain R5-RGG was 2.8 log2 enrichment (interaction score).

As to “GGCUAGAACUAGUGGAUCCCCCGGCGCCCGGCGGCUCGAGCCCGGGUAAGUGUAAAUAGUCUGCAUGCCGCCGGGCGCCAUGCCUGCAGGUCGACUCUAGAAAACAUG”, the binding signal in the test with PUM1 PUF domain R8-AWK was 5.21 log2 enrichment (interaction score); in the test with PUM1 PUF domain R6-GYQ it was 3.62 log2 enrichment (interaction score).

As to “GGCUAGAACUAGUGGAUCCCCCGGCGCCCGGCGGCUCGAGCCCGGGUAAGUGUAAGUAGUCUGCAUGCCGCCGGGCGCCAUGCCUGCAGGUCGACUCUAGAAAACAUG”, the binding signal with PUM1 PUF domain R3-LSV is 3.37 log2 enrichment (interaction score).

Regarding “GGCUAGAACUAGUGGAUCCCCCGGCGCCCGGCGGCUCGAGCCCGGGUAAGUGUGAAUAGUCUGCAUGCCGCCGGGCGCCAUGCCUGCAGGUCGACUCUAGAAAACAUG”, the binding signal with PUM1 PUF domain R5-SVG was 2.82 log2 enrichment (interaction score).

“GGCUAGAACUAGUGGAUCCCCCGGCGCCCGGCGGCUCGAGCCCGGGUAAGUGUUAAUAGUCUGCAUGCCGCCGGGCGCCAUGCCUGCAGGUCGACUCUAGAAAACAUG”: the binding signal with PUM1 PUF domain R5-RGG is 2.55 log2 enrichment (interaction score).

On to “GGCUAGAACUAGUGGAUCCCCCGGCGCCCGGCGGCUCGAGCCCGGGUAAGUGUAAAUGGUCUGCAUGCCGCCGGGCGCCAUGCCUGCAGGUCGACUCUAGAAAACAUG”, for which the binding signal in the test with PUM1 PUF domain R1-RWS was 1.65 log2 enrichment (interaction score); in the test with PUM1 PUF domain R1-RGT, 1.3 log2 enrichment (interaction score).

On to “GGCUAGAACUAGUGGAUCCCCCGGCGCCCGGCGGCUCGAGCCCGGGUAAGUGUAAAUUGUCUGCAUGCCGCCGGGCGCCAUGCCUGCAGGUCGACUCUAGAAAACAUG”, for which the binding signal in the test with PUM1 PUF domain R1-RWS is 3.86 log2 enrichment (interaction score); with PUM1 PUF domain R1-MGR, 2.75 log2 enrichment (interaction score); in the test with PUM1 PUF domain R1-RGT, 4.56 log2 enrichment (interaction score).

With “GGCUAGAACUAGUGGAUCCCCCGGCGCCCGGCGGCUCGAGCCCGGGUAAGUGUAAAUCGUCUGCAUGCCGCCGGGCGCCAUGCCUGCAGGUCGACUCUAGAAAACAUG”, the figures for the binding signal in the test with PUM1 PUF domain R1-RWS, in the test with PUM1 PUF domain R1-MGR and with PUM1 PUF domain R1-RGT were 2.83 log2 enrichment (interaction score), 1.49 log2 enrichment (interaction score) and 5.04 log2 enrichment (interaction score), respectively.

In the case of “GGCUAGAACUAGUGGAUCCCCCGGCGCCCGGCGGCUCGAGCCCGGGUAAGUGUAAUUAGUCUGCAUGCCGCCGGGCGCCAUGCCUGCAGGUCGACUCUAGAAAACAUG”, the binding signal was 2.26 log2 enrichment (interaction score) with PUM1 PUF domain R3-LSV and 4 log2 enrichment (interaction score) with PUM1 PUF domain R3-LWN.

Turning to “GGCUAGAACUAGUGGAUCCCCCGGCGCCCGGCGGCUCGAGCCCGGGUAAGUUUAAAUAGUCUGCAUGCCGCCGGGCGCCAUGCCUGCAGGUCGACUCUAGAAAACAUG”, in the test with PUM1 PUF domain R7-RGY, the binding signal is 2.43 log2 enrichment (interaction score).
